# Results from the supplement of paper PMC9135407.
# Values joined by “and” are separate entries in the source; they are usually repeats but may differ in a detail not shown here. Identical values can stand only once. Counter-ions that a name gives are not always drawn. The whole screen tested about 5,800 compounds, of which about 620 (11%) showed activity.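 How the source made its calls: active = score above a cut-off or among the top three wells of a plate; in these data no inactive exceeds 0.85.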 Shown is part of a subset that was picked to be rich in actives.
# Tested on: primary human hepatic stellate cells (donor 1)
# Assay: scaled lipid accumulation score (0 = DMSO-like, 1 = nortriptyline-like); higher = stronger HSC inactivation (lipid re-accumulation), active = hit call of the paper
# Conditions: 48 h
# [1] = library stock concentration: 1 mM
# [2] = library stock concentration: 2 mM
# [3] = library stock concentration: 400 uM
# [4] = library stock concentration: 10 mM
# [5] = library stock concentration: 80 uM
# [6] = library stock concentration: 3.33 mM
# [7] = library stock concentration: 2.6 mM
smiles,measurement,setting,value
CCCCCCCC/C=C\CCCCCCCC(=O)N[C@@H](CO)C(=O)O [N-Oleoyl-L-Serine],scaled lipid accumulation score,[1],≤ 0 (inactive)
CCCC1([C@H](O)C/C=C/[C@H]2[C@H](O)CC(=O)[C@@H]2CCCCCCC(=O)OC)CCC1 [Butaprost],scaled lipid accumulation score,[1],≤ 0 (inactive)
CC/C=C\C/C=C\C/C=C\C/C=C\C/C=C\CCCCCC(=O)O [Docosapentaenoic acid],scaled lipid accumulation score,[1],≤ -0.021 (inactive)
CC/C=C\C/C=C\C/C=C\C/C=C\C/C=C\CCCCCC(=O)O [Docosapentaenoic Acid],scaled lipid accumulation score,[1],≤ 0 (inactive)
"COc1cc2nccc(Oc3ccc(NC(=O)Nc4cc(C)on4)c(Cl)c3)c2cc1OC [AV951 (KRN951, Tivozanib) (2 mM)]",scaled lipid accumulation score,[2],≤ -0.005 (inactive)
"COc1cc2nccc(Oc3ccc(NC(=O)Nc4cc(C)on4)c(Cl)c3)c2cc1OC [AV951 (KRN951, Tivozanib) (0.4 mM)]",scaled lipid accumulation score,[3],≤ -0.005 (inactive)
COc1cc2nccc(Oc3ccc(NC(=O)Nc4ccc(F)cc4F)c(F)c3)c2cc1OC [listing 1 of 3 here],scaled lipid accumulation score,[4],1.05 (active)
COc1cc(Oc2ccnc3cc(OC)c(OC)cc23)ccc1NC(=O)NC(C)c1nccs1 (configuration not stated),scaled lipid accumulation score,[5],≤ -0.016 (inactive)
same,scaled lipid accumulation score,[3],≤ -0.016 (inactive) and ≤ -0.005 (inactive)
same,scaled lipid accumulation score,[2],≤ -0.016 (inactive) and ≤ -0.005 (inactive)
same,scaled lipid accumulation score,[4],0.713 (inactive) and 0.552 (inactive)
COc1cc2nccc(Oc3ccc(NC(=O)Nc4cc(C)on4)c(Cl)c3)c2cc1OC [VEGFR Tyrosine Kinase Inhibitor IV],scaled lipid accumulation score,[6],≤ 0 (inactive)
COc1cc2nccc(Oc3ccc(NC(=O)Nc4ccc(F)cc4F)c(F)c3)c2cc1OC [listing 2 of 3 here],scaled lipid accumulation score,[4],1.22 (active)
COc1cc2nccc(Oc3ccc(NC(=O)Nc4ccc(F)cc4F)c(F)c3)c2cc1OC [listing 3 of 3 here],scaled lipid accumulation score,[6],0.473 (inactive)
COc1cc2nccc(Oc3ccc(NC(=O)Nc4cc(C)on4)c(Cl)c3)c2cc1OC,scaled lipid accumulation score,[5],0.016 (inactive)
same,scaled lipid accumulation score,[3],≤ 0 (inactive)
same,scaled lipid accumulation score,[2],0.009 (inactive)
same,scaled lipid accumulation score,[4],0.246 (inactive)
"COc1cc2nccc(Oc3ccc(NC(=O)Nc4cc(C)on4)c(Cl)c3)c2cc1OC [AV951 (KRN951, Tivozanib) (10 mM)]",scaled lipid accumulation score,[4],0.775 (inactive)
COc1cc2nccc(Oc3ccc(NC(=O)Nc4cc(C)on4)c(Cl)c3)c2cc1OC [Tivozanib (AV-951)],scaled lipid accumulation score,[6],0.068 (inactive)
same,scaled lipid accumulation score,[4],0.098 (inactive)
COc1cc2nccc(Oc3ccc(NC(=O)NC4CC4)c(Cl)c3)c2cc1C(N)=O [Lenvatinib (E7080)],scaled lipid accumulation score,[6],0.055 (inactive)
same,scaled lipid accumulation score,[4],≤ 0 (inactive)
COc1cc2nccc(Oc3ccc(NC(=O)NC4CC4)c(Cl)c3)c2cc1C(N)=O,scaled lipid accumulation score,[3],0.067 (inactive)
same,scaled lipid accumulation score,[2],≤ -0.005 (inactive)
same,scaled lipid accumulation score,[4],≤ -0.005 (inactive)
CC(=O)N(O)[C@@H]1c2cc(C#N)ccc2OC(C)(C)[C@H]1O,scaled lipid accumulation score,[4],≤ 0 (inactive)
O=C(O)CCC/C=C\C[C@@H]1[C@@H](/C=C/C(F)(F)COc2ccccc2)[C@H](O)C[C@@H]1O [Tafluprost (free acid)],scaled lipid accumulation score,[1],0.007 (inactive)
CCCCC[C@H](O)/C=C/[C@@H]1[C@@H](C/C=C\CCCCN(C)C)[C@@H](O)C[C@H]1O [Prostaglandin F2.alpha. dimethyl amine],scaled lipid accumulation score,[1],≤ 0 (inactive)
CCCCCCCCCCCCCCCCCCOCC(COP(=O)([O-])OCC[N+](C)(C)C)OC (configuration not stated),scaled lipid accumulation score,[4],≤ -0.024 (inactive)
O=C(O)CCC/C=C\C[C@@H]1[C@@H](/C=C/C(=O)CCc2ccccc2)[C@H](O)C[C@@H]1O [15-keto-17-phenyl trinor Prostaglandin F2.alpha.],scaled lipid accumulation score,[1],≤ 0 (inactive)
CCCCC[C@H](O)/C=C/[C@@H]1[C@@H](C/C=C\CCCC(=O)OCC(O)CO)[C@@H](O)C[C@H]1O (stereo partly drawn) [Prostaglandin F2.alpha.-1-glyceryl ester],scaled lipid accumulation score,[1],≤ 0 (inactive)
CCCCCCCC(=O)CC[C@@H]1[C@@H](C/C=C\CCCC(=O)OC(C)C)[C@@H](O)C[C@H]1O [Unoprostone isopropyl ester],scaled lipid accumulation score,[1],≤ 0 (inactive)
CN1CCN(Cc2ccc(-c3cnc4[nH]cc(-c5ccc6[nH]ccc6c5)c4c3)cc2)CC1 [listing 1 of 2 here],scaled lipid accumulation score,[2],1.3 (active)
O=C(O)c1ccc(-c2c[nH]c3ncc(-c4ccccc4)cc23)cc1C1CCCC1,scaled lipid accumulation score,[6],≤ -0.009 (inactive)
same,scaled lipid accumulation score,[4],0.079 (inactive) and ≤ -0.001 (inactive)
CN1CCN(Cc2ccc(-c3cnc4[nH]cc(-c5ccc6[nH]ccc6c5)c4c3)cc2)CC1 [listing 2 of 2 here],scaled lipid accumulation score,[5],≤ -0.001 (inactive)
same,scaled lipid accumulation score,[3],0.001 (inactive)
same,scaled lipid accumulation score,[4],0.422 (inactive)
NC[C@H]1O[C@@H](n2cnc3c(N)ncnc32)[C@H](O)[C@@H]1O [5'-Amino-5'-deoxyadenosine p-toluenesulfonate salt],scaled lipid accumulation score,[4],≤ 0 (inactive)
CCCOc1cc(N)ccc1C(=O)OCCN(CC)CC [Propoxycaine hydrochloride],scaled lipid accumulation score,,≤ 0 (inactive)
CCN(CC)CCOc1ccc2c(c1)C(=O)c1cc(OCCN(CC)CC)ccc1-2 [Tilorone] [listing 1 of 2 here],scaled lipid accumulation score,[4],0.879 (active)
CCN(CC)CCOc1ccc2c(c1)C(=O)c1cc(OCCN(CC)CC)ccc1-2 [Tilorone] [listing 2 of 2 here],scaled lipid accumulation score,library stock concentration: 4.9 mM,0.006 (inactive)
FC(F)(F)COCC(F)(F)F [Flurothyl],scaled lipid accumulation score,library stock concentration: 11 mM,≤ -0.001 (inactive)
OCCC#Cc1nc(-c2ccc(F)cc2)c(-c2ccncc2)n1CCCc1ccccc1,scaled lipid accumulation score,[3],≤ -0.005 (inactive)
same,scaled lipid accumulation score,[2],≤ -0.005 (inactive)
same,scaled lipid accumulation score,[4],0.668 (inactive)
Nc1ncnc2c1ncn2C1CCCO1 (configuration not stated),scaled lipid accumulation score,[4],≤ 0 (inactive) and ≤ -0.006 (inactive)
same,scaled lipid accumulation score,library stock concentration: 24.4 mM,≤ -0.005 (inactive)
CC(=O)c1ccc2c(c1)N(CCCN1CCC(CCO)CC1)c1ccccc1S2 [Piperacetazine],scaled lipid accumulation score,,0.427 (inactive)
COc1ccccc1N1CCN(CCCCN2C(=O)c3ccccc3C2=O)CC1 [NAN-190 hydrobromide],scaled lipid accumulation score,[4],0.324 (inactive) and 0.002 (inactive)
Cl.O=C(CCCCCN1CCN(c2ccccc2-c2ccccc2)CC1)NC1CCCc2ccccc21 (configuration not stated) [LP 12 hydrochloride hydrate],scaled lipid accumulation score,[4],0.898 (active)
O=C(O)C=C1CCCc2ccccc2C1O (configuration not stated),scaled lipid accumulation score,[4],0.122 (inactive) and 0.034 (inactive)
CC(=O)c1ccc2c(c1)N(CCCN1CCN(CCO)CC1)c1ccccc1S2,scaled lipid accumulation score,[4],0.638 (inactive)
CSc1ccccc1N1CCN(CCCCCC(=O)NC2CCCc3ccccc32)CC1.Cl (configuration not stated),scaled lipid accumulation score,[4],1.06 (active)
CC(=O)Nc1cccc2c1c(Sc1ccc(Cl)cc1)c(C)n2CC(=O)O,scaled lipid accumulation score,[6],≤ -0.009 (inactive)
same,scaled lipid accumulation score,[4],0.195 (inactive)
CC[n+]1c(/C=C/N(C)c2ccccc2)n(-c2ccccc2)c2ccc(-c3nc4ccccc4s3)cc21 [Akt Inhibitor IV],scaled lipid accumulation score,[6],≤ 0 (inactive)
CCCCCCCCCCCCCCCCCCCC(=O)NCCO [Arachidoyl Ethanolamide],scaled lipid accumulation score,[1],≤ 0 (inactive)
COc1cc(/C=C/C(=O)N2CCCCCCC2)cc(OC)c1OC,scaled lipid accumulation score,[4],≤ 0 (inactive)
C[C@H]1O[C@@H](O[C@H]2[C@@H](O)C[C@H](O[C@H]3[C@@H](O)C[C@H](O[C@H]4CC[C@@]5(C)[C@H](CC[C@@H]6[C@@H]5CC[C@]5(C)[C@@H](C7=CC(=O)OC7)CC[C@]65O)C4)O[C@@H]3C)O[C@@H]2C)C[C@H](O)[C@@H]1O [Digitoxin],scaled lipid accumulation score,[4],0.545 (inactive)
C[C@H]1O[C@@H](O[C@H]2[C@@H](O)C[C@H](O[C@H]3[C@@H](O)C[C@H](O[C@H]4CC[C@]5(C)C6CC[C@]7(C)[C@@H](C8=CC(=O)OC8)CC[C@]7(O)C6CC[C@@H]5C4)O[C@@H]3C)O[C@@H]2C)C[C@H](O)[C@@H]1O (some centres not stated) [Digitoxin],scaled lipid accumulation score,[7],1.2 (active)
C[C@H]1O[C@@H](O[C@H]2[C@@H](O)C[C@H](O[C@H]3[C@@H](O)C[C@H](O[C@H]4CC[C@]5(C)C6C[C@@H](O)[C@]7(C)[C@@H](C8=CC(=O)OC8)CC[C@]7(O)C6CC[C@@H]5C4)O[C@@H]3C)O[C@@H]2C)C[C@H](O)[C@@H]1O (some centres not stated) [Digoxin],scaled lipid accumulation score,[7],0.937 (active)
C[C@H]1O[C@@H](O[C@H]2[C@@H](O)C[C@H](O[C@H]3[C@@H](O)C[C@H](O[C@H]4CC[C@@]5(C)[C@H](CC[C@@H]6[C@@H]5C[C@@H](O)[C@]5(C)[C@@H](C7=CC(=O)OC7)CC[C@]65O)C4)O[C@@H]3C)O[C@@H]2C)C[C@H](O)[C@@H]1O [Digoxin],scaled lipid accumulation score,,1.03 (active)
same,scaled lipid accumulation score,[6],1.11 (active)
same,scaled lipid accumulation score,[4],0.888 (active) and 0.816 (inactive)
C[C@H]1O[C@@H](O[C@H]2[C@@H](O)C[C@H](O[C@H]3[C@@H](O)C[C@H](O[C@H]4CC[C@@]5(C)[C@H](CC[C@@H]6[C@@H]5C[C@@H](O)[C@]5(C)[C@@H](C7=CC(=O)OC7)CC[C@]65O)C4)O[C@@H]3C)O[C@@H]2C)C[C@H](O)[C@@H]1O,scaled lipid accumulation score,[4],0.599 (inactive)
N[C@@H](Cc1ccc(F)cc1)C(=O)O [p-Fluoro-L-phenylalanine],scaled lipid accumulation score,[4],≤ -0.07 (inactive)
Nc1nc(-c2ccc(Cl)c(Cl)c2)c(-c2ccncc2)s1 [CGH 2466 dihydrochloride],scaled lipid accumulation score,[4],0.001 (inactive)
O=[N+]([O-])c1cc2nc(O)c(O)nc2cc1[N+](=O)[O-],scaled lipid accumulation score,[4],≤ -0.07 (inactive) and ≤ 0 (inactive)
CC(C)[C@H](NC(=O)[C@H](CC(=O)O)NC(=O)[C@H](CCCCN)NC(=O)[C@@H](N)CCCN=C(N)N)C(=O)N[C@@H](Cc1ccc(O)cc1)C(=O)O,scaled lipid accumulation score,[4],≤ 0 (inactive)
CCOC(=O)[C@]12CC1/C(=N\O)c1ccccc1O2 (some centres not stated),scaled lipid accumulation score,[4],≤ 0 (inactive) and 0.015 (inactive)
